The values below come from PubChem BioAssay (NCI).

This is part of a sample that, as a whole, favours compounds with a hit. Of some 83,000 tested, about 20% had one in any assay.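 Activity criterion: percent growth below 10, measured after cells in 96-well plates were exposed to a single compound concentration for 48 hours.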 A number with no mark means an inactive call. Active and inactive are the calls of the source.

Holding throughout (experiment): NCI-60 one-dose screen, 48 h (100 = growth as untreated, 0 = no growth, -100 = all killed)
The test system of experiment [1] is SK-MEL-2 melanoma. The settings on record: 10 µM unless noted.
In experiment [2] the test system is EKVX NSCLC. The settings on record: 10 µM unless noted.
Experiment [3] has as its system SN12C renal. The settings on record: 10 µM unless noted.
The subject of experiment [4] is ACHN renal. The settings on record: 10 µM unless noted.
Experiment [5] has as its system CAKI-1 renal. The settings on record: 10 µM.
The subject of experiment [6] is A498 renal. The settings on record: 10 µM unless noted.
The test system of experiment [7] is CCRF-CEM leukemia. The settings on record: 10 µM unless noted.
For experiment [8], the system named is MOLT-4 leukemia. The settings on record: 10 µM unless noted.
Experiment [9] has as its system SR leukemia. The settings on record: 10 µM unless noted.
The test system of experiment [10] is RPMI-8226 leukemia. The settings on record: 10 µM unless noted.
The subject of experiment [11] is OVCAR-8 ovarian. The settings on record: 10 µM unless noted.
Experiment [12] has as its system OVCAR-5 ovarian. The settings on record: 10 µM unless noted.
Experiment [13] deals with OVCAR-4 ovarian. The settings on record: 10 µM unless noted.
The test system of experiment [14] is SK-OV-3 ovarian. The settings on record: 10 µM unless noted.
In experiment [15] the test system is IGROV1 ovarian. The settings on record: 10 µM unless noted.
Experiment [16] concerns OVCAR-3 ovarian. The settings on record: 10 µM unless noted.
For experiment [17], the system named is HS 578T breast. The settings on record: 10 µM unless noted.
Experiment [18] concerns NCI/ADR-RES ovarian. The settings on record: 10 µM unless noted.
Experiment [19] has as its system TK-10 renal. The settings on record: 10 µM unless noted.

Turning to `O=c1c2ccccc2[nH]n1Cc1ccc2c(c1)OCO2`, the growth in [1] was 104%; in [2] it was 105%; in experiment [3], 101%; in experiment [4], 103%; in experiment [5] it was 104%; in experiment [6], 90.3%. The growth in experiment [7] is 96.2%; in experiment [8], 97.4%; in experiment [9], 115%; in experiment [10] it was 90.5%; in experiment [11], 104%; in [12], 95.7%. The growth in experiment [13] is 105%; in [14], 112%; in experiment [15], 111%; in [16], 104%; in experiment [17], 103%; in experiment [18], 113%.
For the compound `CCCN1C(=O)CSC1=Nc1ccc2cc3ccc(N=C4SCC(=O)N4CCC)cc3nc2c1`, the growth is 38.1% in experiment [1]; 33.8% in experiment [2]; 75% in [3]; 56.8% in [19]; 36.4% in [4]; 36% in experiment [5]. Besides, the growth in experiment [6] is 63.4%; in experiment [7] it was 31%; in [8] it was -18.8% (active); in experiment [10], 1.65% (active); in [11], 37.2%; in [12], 89.2%. For the same compound, the growth in experiment [13] is 15.3%; in [14], 74.5%; in experiment [16], 51%; in experiment [17], 31.6%; in [18], 24.5%.
In the case of `COc1ccc(-c2nnc(SCC(=O)Nc3ccc(C(=O)/C=C/c4ccccc4)cc3)o2)cc1OC`, the growth in experiment [1] was 98%; in [2], 100%; in experiment [3], 103%; in [19] it was 96.1%; in experiment [6] it was 95.7%; in experiment [7] it was 102%. Also, the growth in experiment [8] was 89.1%; in experiment [9], 88.1%; in [10], 70.5%; in experiment [11], 98.8%; in [12], 106%; in experiment [13], 101%. For the same compound, the growth in experiment [14] was 109%; in experiment [15], 103%; in experiment [16], 105%; in experiment [17], 110%; in experiment [18] it was 93.5%.
For `CC(=O)c1ccc2c(c1)C1C=CCC1[C@H](c1cc3c(cc1Br)OCO3)N2` (stereo not given in full), the growth was 16.1% in experiment [1]; 34.9% in experiment [2]; 43.5% in experiment [3]; 60.6% in experiment [19]; 38.6% in [4]; 20.3% in experiment [5]. In addition, the growth in experiment [6] was 13.5%; in experiment [7], 4.69% (active); in experiment [8], 7.5% (active); in experiment [10] it was 9.1% (active); in [11], 16.8%; in experiment [12], 34.7%. In addition, the growth in [13] is 56.1%; in [14], 34.2%; in experiment [16], 8.44% (active); in experiment [17], 7.06% (active); in experiment [18], 10.8%.
`O=C(Nc1cccc([N+](=O)[O-])c1)Nc1cccc([N+](=O)[O-])c1`: the growth in [1] was 53.9%; in experiment [2] it was 50.4%; in experiment [3], 70.3%; in experiment [19], 39%; in experiment [6], 33.1%; in [7], 15.5%. Further, the growth is 9.18% (active) in [8]; 38.2% in experiment [9]; 12.4% in [10]; 63.3% in experiment [11]; 89.6% in experiment [12]; 39.3% in experiment [13]. Also, the growth is 87.6% in experiment [14]; 63.6% in experiment [15]; 27.6% in [16]; 94.6% in experiment [17]; 52.1% in [18].
With `COc1ccc2c(c1)nnc1c3cccnc3[nH]c21`, the growth in experiment [1] was -13.2% (active); in experiment [2], 34.2%; in [3] it was -22.2% (active); in experiment [19] it was 11.8%; in [4], -10.2% (active); in [6], 40.3%. The growth in experiment [7] was -0.9% (active); in experiment [8], -21.6% (active); in experiment [10], -41.9% (active); in experiment [11], 3.13% (active); in experiment [12] it was 36.1%; in [13], 14.8%. Besides, the growth in [14] is 19%; in experiment [16], -51.1% (active); in [17], -24.5% (active); in experiment [18], 13.8%.
Regarding `COc1ccc(C2=NN(C(=O)COc3ccc(Cl)cc3)C(O)(c3cc(F)c(Cl)cc3Cl)C2)cc1OC` (stereo not given), the growth is 68.3% in experiment [1]; 61.6% in experiment [2]; 19.8% in experiment [3]; 16% in experiment [19]; 5.24% (active) in experiment [4]; 141% in experiment [6]. In addition, the growth is -62.1% (active) in [7]; -32% (active) in experiment [8]; -35.1% (active) in experiment [9]; 5.4% (active) in experiment [11]; 82.8% in experiment [12]; 21.8% in experiment [13]. The growth was 93.6% in experiment [14], -50.6% (active) in experiment [15], 22% in experiment [17] and 19.9% in experiment [18].
Take `Cn1c(I)c(C#C[Si](C)(C)C)c(=O)[nH]c1=O`: the growth was 60.7% in [1]; 86.5% in experiment [2]; 32.8% in experiment [3]; 82.3% in experiment [19]; -28.4% (active) in experiment [4]; -79% (active) in experiment [5]. In addition, the growth in experiment [6] was 130%; in experiment [7] it was -61.6% (active); in experiment [8] it was -59.7% (active); in experiment [10] it was 46.5%; in [11], -11.7% (active); in [12] it was 77.7%. In addition, the growth in experiment [13] was -65% (active); in [16], -54.1% (active); in experiment [17] it was 10.6%; in [18], 83.3%.
With `CC(C)(C)C(=O)Nc1nc2c(s1)CCc1ccn(S(=O)(=O)c3ccccc3)c1-2`, the growth in experiment [1] is 81.8%; in [2], 87.7%; in experiment [3] it was 112%; in [19], 82.1%; in experiment [6], 101%; in experiment [7] it was 92.9%. Moreover, the growth in [8] is 70.8%; in experiment [9] it was 83.1%; in experiment [10], 78.6%; in [11] it was 100%; in experiment [12], 97.7%; in [13], 95.2%. Further, the growth in experiment [15] is 97.3%; in experiment [16], 95.3%; in experiment [17], 98.6%; in [18], 85.7%.
